From PubChem BioAssay (Tox21)
Inconclusive results are not listed. Calls of active or inactive are those of the source. Unless noted, calls follow the shape of the full dose curve.

Legend:
[1] = Nuclear factor erythroid 2-related factor 2/antioxidant responsive element (Nrf2/ARE) small molecule agonists: qHTS cell viability counter screen in human keratinocytes (AID 1919968; active = well fitted curve in the direction sought with a large enough effect in the repeat runs; an effect the other way counts as inactive or inconclusive; also: nearly all actives have a fitted effect of over 55% in size; also: potency is read from the fitted curve at half-maximal effect)
In short: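 In human HaCaT keratinocytes stably expressing an ARE-driven luciferase, compound exposure lasted 23 h at 37 C under 5% CO2. Viable cells are quantified with a protease-based fluorogenic reagent (CellTiter-Fluor) read 1 h after addition.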

[2] = Nuclear factor erythroid 2-related factor 2/antioxidant responsive element (Nrf2/ARE) small molecule agonists: luciferase reporter gene qHTS assay in human keratinocytes (AID 1919969); also: nearly all actives have a fitted effect of over 35% in size
[3] = target: Gonadotropin-releasing hormone receptor (Homo sapiens) (UniProt P30968); test: Human gonadotropin-releasing hormone receptor (GnRHR) small molecule agonists, calcium flux assay in GnRHR-HEK293 cells (AID 1920063); also: nearly all actives have a fitted effect of over 35% in size
In short: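 Intracellular calcium rise is the read-out: engineered human GnRHR HEK293 cells, dye-loaded, are exposed to DMSO-dissolved compounds and fluorescence at Ex/Em 480/540 is tracked for 3 min.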

[4] = target: KiSS-1 receptor (Homo sapiens) (UniProt Q969F8); test: Human kisspeptin (KISS1R) small molecule agonists, calcium flux assay in KISS1R-HEK293 cells (AID 1920064; active = well fitted curve in the direction sought with a large enough effect in the repeat runs; an effect the other way counts as inactive or inconclusive)
In short: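 Concentration-response testing used 15 concentrations in triplicate on human KISS1R-expressing HEK293 cells. Calcium-dependent fluorescence (Ex/Em 480/540) was followed kinetically for 3 min after compound transfer.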

[5] = G protein-coupled receptor (GPCR) small molecule agonists, calcium flux assay: HEK293 wild type cell line counter screen (AID 1920065)
In short: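 Fluorescence intensity signals activation. After overnight (18 h) culture and a 1 h calcium dye load at 37 C, compounds are added by pin tool and the plate read at 480/540 nm for 3 min in 1 s steps.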

[6] = p53 small molecule agonists, cell-based qHTS assay with human liver microsomes (AID 1963577);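 also: p53 response element beta-lactamase reporter cells with liver microsomes plus NADPH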
In short: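 p53RE-bla cells; 5 h settle, 37 C/5% CO2; cpd + HLM 0.5 mg/mL + NADPH 0.5 mg/mL (final); 16 h 37 C; LiveBLAzer 2 h RT dark; fluorescence readout.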

[7] = p53 small molecule agonists, cell-based qHTS assay with rat liver microsomes (AID 1963578)
In short: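 Rat liver microsome activation: microsomes 0.5 mg/mL, NADPH 0.5 mg/mL final; p53RE-bla cells, 16 h 37 C; LiveBLAzer readout, 2 h RT dark.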

[8] = p53 small molecule agonists, cell-based qHTS assay with human liver microsomes: qHTS cell viability counter screen (AID 1963579); also: nearly all actives have a fitted effect of over 45% in size
In short: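 Luminescent CellTiter-Glo read-out, 30 min at room temperature, gauged cytotoxicity in p53RE-bla cells exposed 16 h at 37 C to DMSO-dissolved compounds with metabolic activation by human liver microsomes and NADPH, each 0.5 mg/mL final.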

[9] = p53 small molecule agonists, cell-based qHTS assay with rat liver microsomes: qHTS cell viability counter screen (AID 1963580); also: nearly all actives have a fitted effect of over 45% in size
In short: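 Counter screen for cytotoxicity under metabolic activation: rat liver microsomes and NADPH, 0.5 mg/mL final each, added with compounds to p53RE-bla HCT-116 cells; 16 h at 37 C, then ATP luminescence read.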

[10] = p53 small molecule agonists, cell-based qHTS assay: qHTS cell viability counter screen (AID 1963581); also: nearly all actives have a fitted effect of over 45% in size
In short: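 Luminescence from CellTiter-Glo, reflecting ATP content, serves as the cytotoxicity measure; it is taken after the 2 h reporter substrate step in HCT-116 p53RE-bla cells dosed for 16 h at 37 C.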

[11] = target: 5-hydroxytryptamine receptor 2A (Homo sapiens) (UniProt P28223); test: 5-hydroxytryptamine receptor 2A (HTR2A) small molecule antagonists, cell-based qHTS assay (AID 1963586); also: nearly all actives have a fitted effect of over 45% in size
In short: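 CHO cells stably expressing human HTR2A were plated for 18 h at 37 C, then loaded with calcium dye for 1 h. Compounds were preincubated 5 min at room temperature before DOI (4 nM solution) was added. Kinetic fluorescence was read for 3 min.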

[12] = target: Muscarinic acetylcholine receptor M1 (Homo sapiens) (UniProt P11229); test: Cholinergic receptor muscarinic 1 (CHRM1) small molecule antagonists, cell-based qHTS assay (AID 1963588); also: nearly all actives have a fitted effect of over 40% in size
In short: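 Compounds were tested at 15 concentrations in three independent runs. Dye-loaded CHRM1-CHO cells were exposed 5 min at room temperature before stimulation by acetylcholine added at 50nM. Intracellular calcium was read kinetically on FDSS for 3 min.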

[13] = target: Muscarinic acetylcholine receptor M1 (Homo sapiens) (UniProt P11229); test: Cholinergic receptor muscarinic 1 (CHRM1) small molecule agonists, cell-based qHTS assay (AID 1963589); also: nearly all actives have a fitted effect of over 35% in size
In short: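 Fluorescent calcium dye reports M1 activation in stably transfected CHO cells. Compounds, 15 concentrations, added after 1 h dye loading at 37 C; kinetic reading at 1 sec intervals.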

[14] = cAMP Responsive Elements (CRE) small molecule agonists, cell-based qHTS assay (AID 1963590)
In short: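 Compound exposure lasted 3 h at 37 C/5% CO2 in CRE-bla HEK 293T cells grown in assay medium with 10% dialyzed FBS and 25 mM HEPES. Reporter signal came from LiveBLAzer B/G FRET substrate, 2 h, room temperature.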

[15] = cAMP Responsive Elements (CRE) small molecule antagonists, cell-based qHTS assay (AID 1963591; active = well fitted inhibition curve with a large enough effect in the signal ratio in the repeat runs, not every such curve was filed as active; the % refers to the signal ratio)
In short: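 Stimulation used NKH477 at a final 0.25 uM for 3 h in compound-treated CRE-bla HEK293T cells, seeded 18 h beforehand. Reporter activity was measured with LiveBLAzer B/G FRET substrate after 2 h at room temperature.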

[16] = target: Beta-2 adrenergic receptor (Homo sapiens) (UniProt P07550); test: Adrenergic beta2 receptor (ADRB2) small molecule agonists, cell-based qHTS assay (AID 1963593);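 also: CHO cells stably overexpressing human ADRB2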
In short: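 CHO cells stably over-expressing ADRB2 were plated overnight at 37C, then dosed with compounds plus a stimulation mix containing 100uM IBMX and 25uM Ro-20-1724 for 0.5hr at room temperature. cAMP was measured by HTRF competition, 1hr.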

[17] = target: D(2) dopamine receptor (Homo sapiens) (UniProt P14416); test: Dopamine D2 receptor (DRD2) small molecule agonists, cell-based qHTS assay (AID 1963594); also: nearly all actives have a fitted effect of over 35% in size
In short: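 HEK293 cells stably expressing DRD2 were cultured 24 h at 37 C, then given Ro20-1724 (0.1 mM final) and compounds for 10 min at room temperature. NKH477 (200nM) was then added for 30 min. cAMP was read by HTRF.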

[18] = target: Beta-2 adrenergic receptor (Homo sapiens) (UniProt P07550); test: Adrenergic beta2 receptor (ADRB2) small molecule antagonists, cell-based qHTS assay (AID 1963592); also: series mostly up to about 92 µM; nearly all actives have a fitted effect of over 50% in size
In short: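 Assay format: CHO-ADRB2 cells, 18-20hr seeding at 37C/5% CO2, then compound plus 1nM isoproterenol agonist mix for 0.5hr RT. Homogeneous time-resolved fluorescence cAMP detection after 1hr, expressed as 665/615 nm ratio.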

[19] = target: D(2) dopamine receptor (Homo sapiens) (UniProt P14416); test: Dopamine D2 receptor (DRD2) small molecule antagonists, cell-based qHTS assay (AID 1963595; active = well fitted inhibition curve with a large enough effect in the signal ratio in the repeat runs, with a control signal flat; the % refers to the signal ratio)
In short: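 HEK293 cells stably expressing DRD2, preincubated with 0.1 mM Ro20-1724 and compounds 10 min, were stimulated with 200 nM NKH477 plus 12 nM quinpirole for 30 min at room temperature; cAMP measured by HTRF (665/620 nm).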

[20] = target: 5-hydroxytryptamine receptor 2A (Homo sapiens) (UniProt P28223); test: 5-hydroxytryptamine receptor 2A (HTR2A) small molecule agonists, cell-based qHTS assay (AID 1963587); also: nearly all actives have a fitted effect of over 30% in size
In short: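 HTR2A-CHO cells, plated 18 h at 37 C/5% CO2, dye-loaded 1 h at 37 C; compounds in DMSO added by pin tool (agonist mode). Intracellular calcium flux read as kinetic fluorescence on FDSS over 2 min at 1 s intervals.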
% is scaled to controls: 0 for no effect and ±100 for the full control effect.

Chain of Gonadotropin-releasing hormone receptor (Homo sapiens) (P30968 whole entry, looked up): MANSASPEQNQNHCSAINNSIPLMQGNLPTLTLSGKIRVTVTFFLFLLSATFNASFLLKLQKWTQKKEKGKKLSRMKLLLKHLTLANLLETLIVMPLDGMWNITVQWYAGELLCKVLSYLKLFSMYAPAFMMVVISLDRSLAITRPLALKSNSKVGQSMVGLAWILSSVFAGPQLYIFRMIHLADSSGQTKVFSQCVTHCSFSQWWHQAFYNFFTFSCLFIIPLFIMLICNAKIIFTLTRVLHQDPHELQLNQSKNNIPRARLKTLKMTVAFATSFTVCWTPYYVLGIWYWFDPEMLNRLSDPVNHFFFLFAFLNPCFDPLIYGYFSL
Chain of KiSS-1 receptor (Homo sapiens) (Q969F8 whole entry, looked up): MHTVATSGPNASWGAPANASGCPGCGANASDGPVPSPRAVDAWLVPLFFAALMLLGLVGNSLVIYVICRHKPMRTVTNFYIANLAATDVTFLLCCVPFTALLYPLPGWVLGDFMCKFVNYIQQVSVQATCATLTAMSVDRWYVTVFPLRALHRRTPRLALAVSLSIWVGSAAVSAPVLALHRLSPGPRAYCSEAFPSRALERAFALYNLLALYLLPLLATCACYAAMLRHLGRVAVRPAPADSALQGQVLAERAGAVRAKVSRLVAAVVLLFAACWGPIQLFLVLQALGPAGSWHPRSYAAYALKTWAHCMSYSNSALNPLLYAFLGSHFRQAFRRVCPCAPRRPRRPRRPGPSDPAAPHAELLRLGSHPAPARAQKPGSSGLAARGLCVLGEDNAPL
Chain of Beta-2 adrenergic receptor (Homo sapiens) (P07550 whole entry, looked up): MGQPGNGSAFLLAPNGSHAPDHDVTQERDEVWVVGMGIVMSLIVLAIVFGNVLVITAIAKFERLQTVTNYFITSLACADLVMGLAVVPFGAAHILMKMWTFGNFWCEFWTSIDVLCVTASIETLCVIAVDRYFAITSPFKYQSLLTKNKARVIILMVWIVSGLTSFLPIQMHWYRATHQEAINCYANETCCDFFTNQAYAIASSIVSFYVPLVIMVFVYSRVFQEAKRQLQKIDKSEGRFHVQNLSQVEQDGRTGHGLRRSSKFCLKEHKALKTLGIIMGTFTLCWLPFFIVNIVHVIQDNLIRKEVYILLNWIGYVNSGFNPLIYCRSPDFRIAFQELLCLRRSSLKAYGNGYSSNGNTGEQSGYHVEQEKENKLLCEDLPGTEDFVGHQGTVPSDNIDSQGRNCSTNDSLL
Chain of Muscarinic acetylcholine receptor M1 (Homo sapiens) (P11229 whole entry, looked up): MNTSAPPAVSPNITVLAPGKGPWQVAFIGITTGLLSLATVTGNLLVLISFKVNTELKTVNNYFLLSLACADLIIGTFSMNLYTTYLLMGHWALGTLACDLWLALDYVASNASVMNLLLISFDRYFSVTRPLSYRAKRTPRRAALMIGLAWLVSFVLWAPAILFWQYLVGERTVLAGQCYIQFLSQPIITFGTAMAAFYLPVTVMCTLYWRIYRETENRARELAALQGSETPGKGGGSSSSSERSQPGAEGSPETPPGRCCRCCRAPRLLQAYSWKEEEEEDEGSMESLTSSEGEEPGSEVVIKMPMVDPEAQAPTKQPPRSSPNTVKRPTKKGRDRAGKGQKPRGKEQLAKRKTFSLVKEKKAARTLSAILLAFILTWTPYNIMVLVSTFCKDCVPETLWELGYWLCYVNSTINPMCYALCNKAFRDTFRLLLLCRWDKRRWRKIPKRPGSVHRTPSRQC
Chain of D(2) dopamine receptor (Homo sapiens) (P14416 whole entry, looked up): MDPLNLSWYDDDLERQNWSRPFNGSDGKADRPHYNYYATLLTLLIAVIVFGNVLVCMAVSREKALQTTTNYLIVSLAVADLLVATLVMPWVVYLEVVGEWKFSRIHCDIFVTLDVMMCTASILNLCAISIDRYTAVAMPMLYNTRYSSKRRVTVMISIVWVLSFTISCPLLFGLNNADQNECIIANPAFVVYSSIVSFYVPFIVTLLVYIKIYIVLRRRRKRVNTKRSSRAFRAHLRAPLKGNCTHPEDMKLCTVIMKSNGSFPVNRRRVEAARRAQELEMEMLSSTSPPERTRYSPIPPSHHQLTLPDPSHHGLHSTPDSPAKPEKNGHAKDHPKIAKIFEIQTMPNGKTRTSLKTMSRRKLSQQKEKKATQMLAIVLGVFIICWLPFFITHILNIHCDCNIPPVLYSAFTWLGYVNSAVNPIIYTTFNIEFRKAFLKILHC
Chain of 5-hydroxytryptamine receptor 2A (Homo sapiens) (P28223 whole entry, looked up): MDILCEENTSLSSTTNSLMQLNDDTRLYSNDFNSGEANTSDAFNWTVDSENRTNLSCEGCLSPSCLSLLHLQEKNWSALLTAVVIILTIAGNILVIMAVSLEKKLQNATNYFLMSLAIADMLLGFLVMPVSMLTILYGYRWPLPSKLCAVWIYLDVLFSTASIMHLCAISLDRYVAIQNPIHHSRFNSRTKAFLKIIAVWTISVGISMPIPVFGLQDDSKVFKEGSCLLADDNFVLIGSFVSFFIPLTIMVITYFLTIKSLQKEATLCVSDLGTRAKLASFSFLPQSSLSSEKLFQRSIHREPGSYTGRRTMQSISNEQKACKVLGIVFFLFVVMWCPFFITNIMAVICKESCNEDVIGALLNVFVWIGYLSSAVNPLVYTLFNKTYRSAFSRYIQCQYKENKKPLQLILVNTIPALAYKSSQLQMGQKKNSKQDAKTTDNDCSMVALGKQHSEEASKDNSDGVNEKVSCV

COc1cccc(Br)c1
inactive: Potency [1] | Potency [2] | Potency [3] | Potency [4] | Potency [5] | Potency [6] | Potency [7] | Potency [8] | Potency [9] | Potency [10] | Potency [11] | Potency [12] | Potency [13] | Potency [14] | Potency [15] | Potency [16] | Potency [17]

CO[Si](CCCNCCNCCN)(OC)OC
inactive: Potency [1] | Potency [2] | Potency [3] | Potency [4] | Potency [5] | Potency [6] | Potency [7] | Potency [8] | Potency [9] | Potency [10] | Potency [11] | Potency [12] | Potency [14] | Potency [15] | Potency [18] | Potency [17]

N[C@H](C(=O)O)c1ccc(O)cc1
inactive: activity change, negative = cytotoxicity [1] 7.62% [at 19 µM] | activity, positive = activation [2] 16.5% [at 19 µM] | activity change [3] -1.58% [at 11.8 µM, active compounds read high] | activation [4] 3.74% [at 15.8 µM] | activation [5] 0.205% [at 11.8 µM] | activation [6] 0.205% [at 13.5 µM] | activation [7] 0.317% [at 13.6 µM] | activity change, negative = cytotoxicity [8] 0.34% [at 13.5 µM] | activity change, negative = cytotoxicity [9] 4.85% [at 13.5 µM] | activity change, negative = cytotoxicity [10] -1.01% [at 13.5 µM] | activity, negative = inhibition [11] 57.4% [at 12.7 µM] | activity, negative = inhibition [12] 8.36% [at 12.6 µM] | activation [13] 0.717% [at 15.8 µM] | activation [14] -0.179% [at 19 µM] | activity change, negative = inhibition [15] 0.811% [at 18.9 µM] | activity change, negative = inhibition [18] -0.335% [at 19 µM] | activation [16] 19.3% [at 19 µM] | activation [17] -12.3% [at 19 µM] | activity change, negative = inhibition [19] 7.69% [at 18.9 µM]

CCSC(=O)N(CC)CC
inactive: Potency [1] | Potency [2] | Potency [3] | Potency [4] | Potency [5] | Potency [6] | Potency [7] | Potency [8] | Potency [9] | Potency [10] | Potency [11] | Potency [12] | Potency [13] | Potency [14] | Potency [15] | Potency [18] | Potency [16] | Potency [17] | Potency [19]

CC1OC1C1CCC2(C)OC2C1 (stereo not given)
inactive: Potency [1] | Potency [2] | Potency [3] | Potency [4] | Potency [5] | Potency [6] | Potency [7] | Potency [8] | Potency [9] | Potency [10] | Potency [20] | Potency [12] | Potency [13] | Potency [14] | Potency [15] | Potency [18] | Potency [17] | Potency [19]

CC(=O)N1C[C@H](O)C[C@H]1C(=O)O
inactive: Potency [1] | Potency [2] | Potency [3] | Potency [4] | Potency [5] | Potency [6] | Potency [7] | Potency [8] | Potency [9] | Potency [10] | Potency [11] | Potency [12] | Potency [13] | Potency [14] | Potency [15] | Potency [18] | Potency [17] | Potency [19]

Cc1cc(C)c(S(=O)(=O)O)cc1N=Nc1cc(S(=O)(=O)O)c2ccccc2c1O
inactive: Potency [2] | Potency [3] | Potency [4] | Potency [5] | Potency [6] | Potency [7] | Potency [8] | Potency [9] | Potency [10] | Potency [11] | Potency [12] | Potency [14] | Potency [15] | Potency [18]
active: Potency [1] 30.6 µM

CC(=O)N[C@@H](Cc1ccc(O)cc1)C(=O)O
inactive: Potency [1] | Potency [2] | Potency [3] | Potency [4] | Potency [5] | Potency [6] | Potency [7] | Potency [8] | Potency [9] | Potency [10] | Potency [20] | Potency [12] | Potency [13] | Potency [14] | Potency [15] | Potency [18] | Potency [16] | Potency [19]
